Assay [1] is described as follows: qHTS assay for small molecules that induce genotoxicity in human embryonic kidney cells expressing luciferase-tagged ATAD5 (AID 651632). Note: nearly all actives have a fitted effect of over 15% in size. Note: potency is the fitted concentration of half-maximal effect. The method in brief: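 Increased luciferase signal from ATAD5-tagged reporter cells indicates DNA-damage-driven ATAD5 induction. HEK293T cells are treated for 16 hr at 37C before detection with Amplite.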
Assay [2] can be described thus: qHTS assay for small molecule agonists of the p53 signaling pathway - cell viability (AID 651633; calls by dose curve;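 note: p53RE-bla HCT reporter cells with a stable beta-lactamase p53 reporter; series mostly up to about 83 µM; nearly all actives have a fitted effect of over 30% in size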). The gist of the method:
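p53RE-bla cells, seeded at 4,000 per well and rested 5 h at 37 C/5% CO2, received compounds in DMSO for 16 h at 37 C. CellTiter-Glo was then added, and luminescence was read after 30 min at room temperature to gauge cytotoxicity.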
For orientation: In qHTS, concentration-response curves come from the screen itself.

Assay [3] can be described thus: qHTS assay for small molecules that induce genotoxicity in human embryonic kidney cells expressing luciferase-tagged ATAD5 - cell viability (AID 651634; calls by dose curve; note: nearly all actives have a fitted effect of over 25% in size). The method in brief:
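Cytotoxicity counterscreen in HEK293T cells bearing an ATAD5-luciferase reporter: live-cell protease activity measured by CellTiter-Fluor fluorescence after 15.5 hr compound exposure.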

The nature of assay [4]: qHTS assay for small molecule disruptors of the mitochondrial membrane potential - cell viability (AID 720634; calls by dose curve; note: nearly all actives have a fitted effect of over 20% in size; note: potency is the fitted concentration of half-maximal effect). The gist of the method: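 After overnight attachment at 37 C, HepG2 cells received compound or DMSO vehicle for 1 hr. Viability is then taken from ATP-driven luminescence following a 30 min room-temperature CellTiter-Glo step.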
Assay [5] can be described thus: qHTS assay for small molecule disruptors of the mitochondrial membrane potential (AID 720635). Note: potency is the fitted concentration of half-maximal effect. The gist of the method:
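HepG2 cells (2,000/well) attached overnight at 37C, then took compound for 1 hr at 37C, 5% CO2. Mito-MPS dye was added for 30 min; fluorescence was read at 490/535 nm (monomers) and 540/590 nm (aggregates).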

Assay [6] can be described thus: qHTS assay to test for compound auto fluorescence at 590 nm (red) in HepG2 cells (AID 720674). The gist of the method: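 Compound auto-fluorescence is scored relative to Rose Bengal sodium, measured at 540/590 nm in live HepG2 cultures after 1 hr compound contact (37 C, 5% CO2).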
Assay [7] is described as follows: qHTS assay to test for compound auto fluorescence at 535 nm (green) in HepG2 cells (AID 720675).
Assay [8] in a line: qHTS assay to test for compound auto fluorescence at 460 nm (blue) in HEK293 cells (AID 720678). The gist of the method:
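Blue-channel (Ex/Em 405/460 nm) intensity measured in HEK293 cultures after overnight compound exposure at 37C; signal expressed relative to triamterene. Cells plated 2,000 per well in 10% dialyzed FBS medium and allowed 4-5 hr to attach.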

Assay [9] in a line: qHTS assay to test for compound auto fluorescence at 590 nm (red) in HEK293 cells (AID 720679). The method in brief:
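Red-channel autofluorescence (Ex/Em 540/590 nm; Rose Bengal sodium reference) was measured after overnight 37C, 5% CO2 exposure of attached HEK293 cells, 2,000 per well in medium with 10% dialyzed FBS.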

Assay [10] is described as follows: qHTS assay for small molecule agonists of the p53 signaling pathway (AID 651631; calls by dose curve; note: nearly all actives have a fitted effect of over 15% in size). The gist of the method:
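Fluorescence intensity from cleaved LiveBLAzer B/G substrate (2 h, room temperature) served as the signal. Beforehand, HCT-116 reporter cells bearing p53 response elements were treated 16 h at 37 °C with DMSO-dissolved compounds.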

Where “and” joins values, the source holds several entries; their conditions need not be identical. Equal values may be shown once. Records with an inconclusive call do not appear. Where a structure was tested more than once in an assay, its records may differ in their call. Calls of active or inactive are those of the source. Unless noted, calls come from the whole dose curve; as a rule, active = well fitted curve in the direction sought with a large enough effect in the repeat runs; inconclusive = weak or mixed curves; inactive = no such curve, though single readings can be large; an effect the other way counts as inactive or inconclusive.

Take `O=C(CCl)c1ccccc1`: the Potency in assay [1] was 68.6 µM (active). The Potency entry in assay [2], in [3], in assay [4] and in assay [5] was “inactive” each time. Also, the outcome in assay [6], in assay [7], in [8] and in assay [9] was inactive.

As for `CCOCN(C(=O)CCl)c1c(C)cccc1CC`, the Potency result in assay [1], in [2], in assay [3] and in [4] was “inactive” throughout. Moreover, the outcome in assay [6], in [7], in assay [8] and in [9] was inactive.

With `Cc1c(COC(=O)[C@@H]2[C@H](/C=C(\Cl)C(F)(F)F)C2(C)C)cccc1-c1ccccc1`, the Potency result in assay [1], in [3] and in [4] was “inactive” in each case. In assay [5], the Potency was 26.7 µM (active) and 34.3 µM (active). For the same molecule, the molecule was called inactive in assay [6], in [7], in assay [8] and in assay [9].

Consider `C[C@]12CCC(=O)C[C@@H]1CC[C@@H]1[C@@H]2CC[C@]2(C)[C@@H](O)CC[C@@H]12`, for which the Potency entry in [10], in [2] and in assay [3] was “inactive” each time. Besides, the result in assay [6], in [7], in [8] and in [9] was inactive.

As to `NC(=S)Nc1ccccc1`, the Potency result in assay [1], in [2] and in [3] was “inactive” throughout. The call in assay [6], in assay [7], in assay [8] and in assay [9] was inactive.

For the molecule `CC(C)(C)c1ccccc1O`, the Potency entry in assay [1], in assay [2] and in assay [3] was “inactive” each time. Moreover, the result in assay [6], in assay [7], in assay [8] and in assay [9] was inactive.

With `CCC(C)(c1ccc(O)cc1)c1ccc(O)cc1`, the Potency result in assay [1], in [2], in assay [3] and in assay [4] was “inactive” throughout. Further, the Potency in [5] is 7.69 µM (active) and 9.69 µM (active). Also, the molecule was classed as inactive in [6], in assay [7], in [8] and in assay [9].

For `CC(C)Oc1cc(-n2nc(C(C)(C)C)oc2=O)c(Cl)cc1Cl`, the Potency entry in [1], in assay [2] and in [3] was “inactive” throughout. For the same molecule, the Potency in assay [4] was 12 µM (active) and 54.5 µM (active); in [5] it was 24 µM (active) and 43.3 µM (active). For the same molecule, the outcome in assay [6], in assay [7], in assay [8] and in assay [9] was inactive.

Turning to `Cc1ccc(N)c(N)c1`, the Potency in [1] was 68.8 µM (active) and 68.6 µM (active). The Potency result in assay [2], in [3] and in assay [4] was “inactive” throughout. The molecule was called inactive in assay [6], in assay [7], in assay [8] and in [9].

Consider `C#CCOS(=O)OC1CCCCC1Oc1ccc(C(C)(C)C)cc1` (centres undefined), for which the Potency entry in assay [1], in [2] and in assay [3] was “inactive” in each case. In addition, the Potency entry in assay [4] was “inactive and 3.86 µM (active)”; in assay [5], 15.4 µM (active) and 24.3 µM (active). Besides, the molecule was called inactive in assay [6], in assay [7], in assay [8] and in assay [9].

On to `CCCCN(CC)c1c([N+](=O)[O-])cc(C(F)(F)F)cc1[N+](=O)[O-]`, for which the Potency result in assay [1], in assay [2], in [3] and in [4] was “inactive” throughout. In addition, in assay [5], the Potency was 6.86 µM (active). Moreover, the call in [6], in assay [7], in assay [8] and in [9] was inactive.

In the case of `C1=Cc2cccc3cccc1c23`, the Potency entry in assay [1], in [2], in assay [3] and in assay [4] was “inactive” throughout. Besides, the call in [6], in assay [7], in assay [8] and in assay [9] was inactive.

`C=CCc1ccc(OC)cc1`: the Potency entry in assay [2], in assay [3] and in [4] was “inactive” each time. The molecule was classed as inactive in assay [6], in assay [7], in [8] and in assay [9].

In the case of `ClC1C(Cl)C(Cl)C(Cl)C(Cl)C1Cl` (centres undefined), the Potency entry in assay [10], in assay [2], in assay [3] and in assay [4] was “inactive” throughout. Besides, the outcome in assay [6], in assay [7], in assay [8] and in [9] was inactive.

On to `S=C1NCCN1`, for which the Potency entry in [10], in assay [2] and in [3] was “inactive” in each case. The result in assay [6], in [7], in assay [8] and in assay [9] was inactive.

With `O=C(NC(=O)c1c(F)cccc1F)Nc1ccc(Cl)cc1`, the Potency result in assay [1], in [2], in assay [3], in assay [4] and in [5] was “inactive” in each case. For the same molecule, the outcome in assay [6], in assay [7], in assay [8] and in assay [9] was inactive.

In the case of `CCCCCc1cc(O)cc(O)c1`, the Potency result in [1] and in assay [2] was “inactive” throughout. Besides, the Potency is 61.1 µM (active) in [4]; 9.73 µM (active) and 7.7 µM (active) in assay [5]. Besides, the result in assay [6], in assay [7], in [8] and in assay [9] was inactive.

In the case of `CCCCC(CC)COC(=O)Cl` (centres undefined), the Potency entry in [1], in assay [2] and in assay [3] was “inactive” each time. Besides, the molecule was classed as inactive in assay [6], in assay [7], in assay [8] and in assay [9].

In the case of `Brc1ccc(Oc2cc(Br)c(Br)cc2Br)c(Br)c1`, the Potency result in assay [1], in [2], in assay [3] and in assay [4] was “inactive” in each case. For the same molecule, in assay [5], the Potency was 4.86 µM (active) and 8.7 µM (active). Also, the molecule was classed as inactive in assay [6], in assay [7], in [8] and in assay [9].

Regarding `Cc1cccc(N)c1N`, the Potency entry in assay [1], in assay [2], in assay [3] and in assay [4] was “inactive” each time. Further, the Potency in assay [5] is 21 µM (active) and 17.2 µM (active). Besides, the outcome in [6], in assay [7], in assay [8] and in assay [9] was inactive.

In the case of `COP(=S)(OC)Oc1ccc([N+](=O)[O-])cc1`, the Potency entry in [10] and in assay [2] was “inactive” each time. The Potency result in assay [4] was “inactive and 54.5 µM (active)”; in [5] it was 34.4 µM (active). Besides, the call in [6], in [7], in assay [8] and in assay [9] was inactive.

With `Nc1c(Cl)cc([N+](=O)[O-])cc1Cl`, the Potency result in assay [1], in assay [2] and in assay [3] was “inactive” throughout. Moreover, the Potency was 24.3 µM (active) in assay [4]; 24.5 µM (active) and 4.33 µM (active) in assay [5]. In addition, the molecule was called inactive in assay [6], in [7], in assay [8] and in [9].
